Data published in ChEMBL document CHEMBL1961873, “Compounds: GSK PKIS; Assays: Nanosyn kinase panel” (2012).

Molecular target: Protein-tyrosine kinase 6 (Homo sapiens) (UniProt Q13882)
Details: at 0.1 µM

Sequence of Protein-tyrosine kinase 6 (Homo sapiens) (Q13882 whole entry, looked up): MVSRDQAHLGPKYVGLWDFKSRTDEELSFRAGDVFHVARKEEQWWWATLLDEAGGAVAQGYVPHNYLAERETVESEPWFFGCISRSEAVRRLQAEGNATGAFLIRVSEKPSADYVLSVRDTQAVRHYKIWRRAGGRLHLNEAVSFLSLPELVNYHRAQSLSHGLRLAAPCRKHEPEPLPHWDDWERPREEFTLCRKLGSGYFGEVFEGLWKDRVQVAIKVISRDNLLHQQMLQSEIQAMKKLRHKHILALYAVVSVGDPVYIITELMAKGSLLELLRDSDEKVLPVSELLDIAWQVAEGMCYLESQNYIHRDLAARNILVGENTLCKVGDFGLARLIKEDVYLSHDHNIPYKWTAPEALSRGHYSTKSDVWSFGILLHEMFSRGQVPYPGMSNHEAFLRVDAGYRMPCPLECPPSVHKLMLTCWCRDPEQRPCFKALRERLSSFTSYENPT

First: Nc1ccc(C#Cc2cncnc2Nc2ccc(OCc3cccc(F)c3)c(Cl)c2)cc1
Second: Nc1nccc(C#Cc2cncnc2Nc2ccc(OCc3cccc(F)c3)c(Cl)c2)n1
The inhibition of the first is lower: 0.17% for the first, 4.52% for the second.

Compared with `O=S(=O)(CCOCc1ccc(-c2ccc3ncnc(Nc4ccc(OCc5cccc(F)c5)c(Cl)c4)c3c2)o1)c1ccccc1`, `CS(=O)(=O)CCNCc1nc(-c2ccc3ncnc(Nc4ccc(OCc5cccc(C(F)(F)F)c5)cc4)c3c2)cs1` is lower in inhibition: 0.18% for the first, -0.74% for the second.

Compared with `ON=C1CCc2cc(-c3nc(C4CCNCC4)[nH]c3-c3ccncc3)ccc21`, `Oc1cccc(-c2nc(-c3ccccc3)[nH]c2-c2ccncc2)c1` is higher in inhibition: -0.84% for the first, 13% for the second.

Going from `Cc1cc(O)cc(C)c1/C=C/c1cncc(C(=O)N(C)C)c1` to `COC(=O)c1cncc(/C=C/c2c(C)cc(O)cc2C)c1`, the inhibition rises from 2.85% to 11.4%.

Going from `CCn1c(-c2nonc2N)nc2c(C#CC(C)(C)O)nc(OCCNC)cc21` to `CCn1c(-c2nonc2N)nc2ccc(F)cc21`, the inhibition falls from 5.42% to 4.83%.

Compared with `Cc1cc(-c2ccccn2)cc(C)c1/C=C/c1cncc(-c2nn[nH]n2)c1`, `Cc1ccc(Nc2ccnc(Nc3cccc(C(N)=O)c3)n2)cc1O` is higher in inhibition: 9.43% for the first, 48.9% for the second.

First: NS(=O)(=O)c1ccc(-c2cc3ccncc3cc2OCc2ccccc2)cc1
Second: COc1ccc2ncnc(Nc3ccc(OCc4ccccc4)cc3)c2c1
The inhibition of the first is higher: 2.61% for the first, 0.54% for the second.

Going from `CS(=O)(=O)Nc1cccc(-c2ccc3c(NC(=O)C4CC4)n[nH]c3c2)c1` to `Cc1ccc(C(=O)NC2CC2)cc1-c1ccc2[nH]ncc2c1`, the inhibition falls from -1.65% to -2.14%.

Going from `O=C(Nc1ccc(Oc2ccc3[nH]c(NC(=O)c4ccco4)nc3c2)cc1)Nc1cc(C(F)(F)F)ccc1F` to `CN(c1ccc(NC(=O)Nc2ccc(OC(F)(F)F)cc2)cc1)c1ccnc(Nc2cccc(S(N)(=O)=O)c2)n1`, the inhibition rises from 1.76% to 16.1%.

Going from `COc1cc2ncnc(Nc3ccc4c(cnn4Cc4ccccc4)c3)c2cc1OC` to `CN(C)c1cc2c(Nc3ccc4c(cnn4Cc4ccccc4)c3)ncnc2cn1`, the inhibition falls from 13.1% to 5.3%.

First: Cc1ccc2c(c1)/C(=N/Nc1ccc(S(N)(=O)=O)cc1)C(=O)N2
Second: CC(C)c1ccc2c(c1)NC(=O)/C2=N/Nc1ccc(S(N)(=O)=O)cc1
The inhibition of the first is lower: -3.49% for the first, 0.98% for the second.

Going from `CN(C)CCCn1c(-c2nonc2N)nc2cnccc21` to `Cc1nc(-c2ccccc2)n2nc(NCCCN3CCOCC3)ncc12`, the inhibition falls from 0.2% to -2.39%.

Compared with `CCCN1CCCC(c2ccc(Nc3nc(Nc4cc(F)ccc4C(N)=O)c4cc[nH]c4n3)c(OC)c2)C1` (stereo unspecified), `CN(C)C(=O)O[C@H]1CN[C@H](C#Cc2cc3ncnc(Nc4ccc(OCc5cccc(F)c5)c(Cl)c4)c3s2)C1` is lower in inhibition: 18.1% for the first, 5.52% for the second.

First: Cc1ccc(NC(=O)CC2CC2)cc1-c1ccc(C(=O)NCC2CC2)cc1
Second: CN1CCN(C(=O)c2ccc(NC(=O)Nc3ccc(N(C)c4ccnc(Nc5ccc(CS(C)(=O)=O)cc5)n4)cc3)cc2)CC1
The inhibition of the first is higher: 4.58% for the first, -1.96% for the second.

Compared with `NC(=O)c1sc(-n2cnc3ccccc32)cc1OCc1ccccc1Br`, `Cc1ccc2c(-c3ccnc(Nc4cccc(C(F)(F)F)c4)n3)c(-c3ccccc3)nn2n1` is higher in inhibition: 1.74% for the first, 15.5% for the second.

Compared with `COc1cc(/C=N/Nc2ncnc3c2cnn3C(C)C)ccc1O`, `NS(=O)(=O)c1ccc(NC=C2C(=O)Nc3ccc4ncsc4c32)cc1` is higher in inhibition: 1.02% for the first, 3.25% for the second.

Work on `Nc1nccc(-c2c(-c3ccc(F)cc3)nn3cc(C(F)(F)F)ccc23)n1` yielded an inhibition of 1.57%.

Molecular target: Protein-tyrosine kinase 6 (Homo sapiens) (UniProt Q13882)
Details: at 1 µM

First: Nc1ccc(C#Cc2cncnc2Nc2ccc(OCc3cccc(F)c3)c(Cl)c2)cc1
Second: Nc1nccc(C#Cc2cncnc2Nc2ccc(OCc3cccc(F)c3)c(Cl)c2)n1
The inhibition of the first is higher: 4.63% for the first, 3.74% for the second.

First: O=S(=O)(CCOCc1ccc(-c2ccc3ncnc(Nc4ccc(OCc5cccc(F)c5)c(Cl)c4)c3c2)o1)c1ccccc1
Second: CS(=O)(=O)CCNCc1nc(-c2ccc3ncnc(Nc4ccc(OCc5cccc(C(F)(F)F)c5)cc4)c3c2)cs1
The inhibition of the first is higher: 1.77% for the first, 1.75% for the second.

Compared with `ON=C1CCc2cc(-c3nc(C4CCNCC4)[nH]c3-c3ccncc3)ccc21`, `Oc1cccc(-c2nc(-c3ccccc3)[nH]c2-c2ccncc2)c1` is higher in inhibition: -2.02% for the first, 55.4% for the second.

First: Cc1cc(O)cc(C)c1/C=C/c1cncc(C(=O)N(C)C)c1
Second: COC(=O)c1cncc(/C=C/c2c(C)cc(O)cc2C)c1
The inhibition of the first is lower: 6.32% for the first, 50.2% for the second.

Compared with `CCn1c(-c2nonc2N)nc2c(C#CC(C)(C)O)nc(OCCNC)cc21`, `CCn1c(-c2nonc2N)nc2ccc(F)cc21` is higher in inhibition: 3.09% for the first, 8.38% for the second.

First: Cc1cc(-c2ccccn2)cc(C)c1/C=C/c1cncc(-c2nn[nH]n2)c1
Second: Cc1ccc(Nc2ccnc(Nc3cccc(C(N)=O)c3)n2)cc1O
The inhibition of the first is lower: 51% for the first, 91.5% for the second.

Going from `NS(=O)(=O)c1ccc(-c2cc3ccncc3cc2OCc2ccccc2)cc1` to `COc1ccc2ncnc(Nc3ccc(OCc4ccccc4)cc3)c2c1`, the inhibition rises from 5.54% to 9.39%.

Compared with `CS(=O)(=O)Nc1cccc(-c2ccc3c(NC(=O)C4CC4)n[nH]c3c2)c1`, `Cc1ccc(C(=O)NC2CC2)cc1-c1ccc2[nH]ncc2c1` is lower in inhibition: -2.5% for the first, -3.93% for the second.

Compared with `O=C(Nc1ccc(Oc2ccc3[nH]c(NC(=O)c4ccco4)nc3c2)cc1)Nc1cc(C(F)(F)F)ccc1F`, `CN(c1ccc(NC(=O)Nc2ccc(OC(F)(F)F)cc2)cc1)c1ccnc(Nc2cccc(S(N)(=O)=O)c2)n1` is higher in inhibition: 3.78% for the first, 77.1% for the second.

Compared with `COc1cc2ncnc(Nc3ccc4c(cnn4Cc4ccccc4)c3)c2cc1OC`, `CN(C)c1cc2c(Nc3ccc4c(cnn4Cc4ccccc4)c3)ncnc2cn1` is lower in inhibition: 53.2% for the first, 29.2% for the second.

Going from `Cc1ccc2c(c1)/C(=N/Nc1ccc(S(N)(=O)=O)cc1)C(=O)N2` to `CC(C)c1ccc2c(c1)NC(=O)/C2=N/Nc1ccc(S(N)(=O)=O)cc1`, the inhibition rises from -3.16% to 1.26%.

Compared with `CN(C)CCCn1c(-c2nonc2N)nc2cnccc21`, `Cc1nc(-c2ccccc2)n2nc(NCCCN3CCOCC3)ncc12` is lower in inhibition: 3.36% for the first, 2.23% for the second.

First: CCCN1CCCC(c2ccc(Nc3nc(Nc4cc(F)ccc4C(N)=O)c4cc[nH]c4n3)c(OC)c2)C1 (stereo unspecified)
Second: CN(C)C(=O)O[C@H]1CN[C@H](C#Cc2cc3ncnc(Nc4ccc(OCc5cccc(F)c5)c(Cl)c4)c3s2)C1
The inhibition of the first is higher: 67.8% for the first, 4.14% for the second.

Going from `Cc1ccc(NC(=O)CC2CC2)cc1-c1ccc(C(=O)NCC2CC2)cc1` to `CN1CCN(C(=O)c2ccc(NC(=O)Nc3ccc(N(C)c4ccnc(Nc5ccc(CS(C)(=O)=O)cc5)n4)cc3)cc2)CC1`, the inhibition rises from 5.79% to 13.5%.

Going from `NC(=O)c1sc(-n2cnc3ccccc32)cc1OCc1ccccc1Br` to `Cc1ccc2c(-c3ccnc(Nc4cccc(C(F)(F)F)c4)n3)c(-c3ccccc3)nn2n1`, the inhibition rises from 7.25% to 70.9%.

First: COc1cc(/C=N/Nc2ncnc3c2cnn3C(C)C)ccc1O
Second: NS(=O)(=O)c1ccc(NC=C2C(=O)Nc3ccc4ncsc4c32)cc1
The inhibition of the first is lower: 4.8% for the first, 8.92% for the second.

Compound `Nc1nccc(-c2c(-c3ccc(F)cc3)nn3cc(C(F)(F)F)ccc23)n1` has an inhibition of -4.29%.
